Hits are enriched below; roughly 17% of the tested compounds scored in any of these assays.
TDP1 cell CPT: DT40-hTDP1 cell growth loss with CPT; chicken DT40 Tdp1-/-;hTDP1 cells + 20 nM CPT, ATP luminescence, 48 h; Potency, µM (doses to about 46.2 µM), inactives show at the top dose activity change, negative = growth inhibition, most hits filed as inhibitors; 12% of 420,000 active; AID 686979; also: % is scaled to controls: 0 for no effect and ±100 for the full control effect; nearly all actives have a fitted effect of over 55% in size
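Chicken DT40 Tdp1-/- cells stably complemented with human TDP1 were seeded at 400 cells/well in medium containing 20 nM camptothecin, exposed to pin-transferred compounds, and grown at 37 °C for at least 48 hr. Viability was read as ATP luminescence.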
DT40 TDP1 no CPT: qHTS for Inhibitors of human tyrosyl-DNA phosphodiesterase 1 (TDP1): qHTS in cells in absence of CPT; DT40 Tdp1-/- hTDP1 cells, no CPT, ATP luminescence, 48 h; Potency, µM (top dose mostly 46.2 µM), inactives show at the highest dose activity change, negative = growth inhibition, most hits filed as inhibitors; 15% of 420,000 active; AID 686978, 2013; also: % is scaled to controls: 0 for no effect and ±100 for the full control effect; nearly all actives have a fitted effect of over 55% in size
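Readout: luminescence from CellTiter-Glo after 30 min in the dark at RT. Cells: DT40 Tdp1-/- with stable hTDP1, 400/well. Exposure: compounds alone, ≥48 hr, 37 °C.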
HepG2 tox: kills HepG2 cells in TGF-b inhibitor counter-screen; 0.76% of 410,000 active; HepG2 CAGA-GFP viability, ATP luminescence, 18 h; Potency, µM (top dose mostly 46.1 µM), for the others: at the highest dose activity change, negative = cytotoxicity, hits mostly cytotoxic
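CellTiter-Glo luminescence gave cytotoxicity after 18 hours at 37 degrees C. The cells were HepG2 CAGA-GFP in 1% FBS DMEM, stimulated with 500 pg/mL TGF-beta after compound addition. %Activity was normalised to no-cell wells (complete cell-killing) and DMSO (no toxicity), and curves were fitted and classified.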
HT1080NT lethal: kills 2HG-producing HT-1080-NT fibrosarcoma cells. 1.6% of 360,000 active. Potency, µM (titrated, usually from 46.1 µM), for inactives: top-dose activity, negative = less viability, hits mostly cytotoxic. HT-1080-NT fibrosarcoma viability, CellTiter-Glo ATP luminescence, 48 h;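 also: NT is the 2HG producing partner of a matched IDH1 knockdown line; 0% = DMSO-treated cells and -100% = media-only wells without cells; nearly all actives have a fitted effect of over 55% in size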
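Toxicity toward the 2HG-producing NT line was scored as %Activity, normalised to DMSO and no-cell wells, from CellTiter-Glo luminescence after 48 hours' treatment.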
TGFb inhibitor: TGF-b pathway inhibition. AID 588855. Potency, µM (top dose mostly 46.1 µM), without a hit: top-dose activity, negative = inhibition, usual class: inhibitors. HepG2 CAGA-GFP TGF-b/SMAD3 reporter, GFP fluorescence, 18 h; TGF-beta stimulated, 500 pg/mL final. 1.2% of 410,000 active; also: % is scaled to controls: 0 for no effect and ±100 for the full control effect; nearly all actives have a fitted effect of over 65% in size
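Inhibition was scored as loss of TGF-beta-induced (500 pg/mL final, 18 hours, 37 degrees C) GFP in HEPG2 cells carrying a CAGA-GFP reporter, in DMEM with 1% FBS. Well GFP was summed per cell; Activity was normalised to unstimulated and stimulated DMSO wells, then concentration-response fitting.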
HT1080 IDH1KD tx: kills HT-1080 cells with IDH1 knockdown. HT-1080 IDH1 knockdown viability, ATP luminescence, 48 h. Potency, µM (titrated, usually from 46.1 µM), for the others: at the top dose activity, negative = toxicity, usual class: cytotoxic. 2% of 360,000 active. AID 686971;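 also: 0% = DMSO wells and -100% = cell-free medium wells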
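Assay cells: HT-1080 with IDH1 knockdown, 750 per well, RPMI/5% FBS. Exposure: 48 h at 37 °C following 2 h pre-incubation. Read: CellTiter-Glo luminescence; fitted concentration-response, curve class assigned.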
* = called active by the depositor. Calls follow the shape of the dose curve; as a rule, active = well fitted curve in the direction sought with a large enough effect; inconclusive = small, poorly fitted or top-dose-only effect, or another doubt; inactive = no such curve, though single readings can be large; an effect the other way counts as inactive or inconclusive. Potency is read from the fitted curve at half-maximal effect.

`COc1ccc(C(=O)N2CCN(S(=O)(=O)c3ccc4c(c3)OCCO4)CC2)cc1OC` gave TDP1 cell CPT -25%, DT40 TDP1 no CPT -17%, HepG2 tox -5%, HT1080NT lethal -2%, TGFb inhibitor -7% and HT1080 IDH1KD tx -10%.
`COc1cc(-c2noc(C)c2C#Cc2ccc(N)cc2)cc(OC)c1OC` gave TDP1 cell CPT 0.82µM*, DT40 TDP1 no CPT 0.52µM*, HepG2 tox 0%, HT1080NT lethal 0.82µM*, TGFb inhibitor 10µM* and HT1080 IDH1KD tx 0.65µM*.
For Cc1c(Nc2cc(Cl)c3nonc3c2[N+](=O)[O-])c(=O)n(-c2ccccc2)n1C the results were TDP1 cell CPT 1.3µM*, DT40 TDP1 no CPT 2.1µM*, HepG2 tox -84%, HT1080NT lethal 3.7µM*, TGFb inhibitor inconclusive and HT1080 IDH1KD tx inconclusive.
Screening CN(Cc1ccccc1)C(=O)c1[nH]cnc1C(=O)Nc1ccc(Cl)cc1 returned TDP1 cell CPT inconclusive, DT40 TDP1 no CPT 23µM*, HepG2 tox -30%, HT1080NT lethal inconclusive, TGFb inhibitor inconclusive and HT1080 IDH1KD tx -1%.
Screening COc1ccc(Nc2nc3ccccc3nc2NS(=O)(=O)c2cccs2)cc1 returned TDP1 cell CPT inconclusive, DT40 TDP1 no CPT inconclusive, HepG2 tox -37%, HT1080NT lethal 0%, TGFb inhibitor -9% and HT1080 IDH1KD tx -18%.
N=c1n(Cc2ccccc2)c2ccccc2n1CC(O)c1ccco1 (stereo not drawn) was read as TDP1 cell CPT 21µM*, DT40 TDP1 no CPT 23µM*, HepG2 tox -28%, HT1080NT lethal -22%, TGFb inhibitor inconclusive and HT1080 IDH1KD tx -4%.
For CCN=C1S/C(=C/c2ccc(-c3ccc(F)cc3)o2)C(=O)N1CC the results were TDP1 cell CPT -28%, DT40 TDP1 no CPT inconclusive, HepG2 tox 3%, HT1080NT lethal inconclusive, TGFb inhibitor 1% and HT1080 IDH1KD tx inconclusive.
For Cc1cccc(NC(=O)CSc2nc3ccc(NC(=O)c4cccs4)cc3s2)c1 the results were TDP1 cell CPT 13µM*, DT40 TDP1 no CPT 8.2µM*, HepG2 tox -14% and TGFb inhibitor inconclusive.
For COc1ccc(C2CC(=O)NC(NC(=O)c3ccc(Br)cc3)=N2)c(OC)c1OC (stereo not drawn) the results were TDP1 cell CPT -9%, DT40 TDP1 no CPT -9%, HepG2 tox 4% and TGFb inhibitor -1%.
`OCc1cccc(Nc2ncnc3sc4c(c23)CCCCC4)c1` gave TDP1 cell CPT inconclusive, DT40 TDP1 no CPT inconclusive, HepG2 tox -5%, HT1080NT lethal -12%, TGFb inhibitor -1% and HT1080 IDH1KD tx -17%.
For CCCCCCCCCCCCCCCC(C)C1=NCCN1 (stereo not drawn) the results were TDP1 cell CPT inconclusive, DT40 TDP1 no CPT 1%, HepG2 tox -4% and TGFb inhibitor -1%.
For CC(=O)C(/C=N/c1cc(-c2ccc(C)cc2)nn1-c1ccccc1)=C(\C)O the results were TDP1 cell CPT 3%, DT40 TDP1 no CPT -2%, HepG2 tox 9%, HT1080NT lethal 5%, TGFb inhibitor -4% and HT1080 IDH1KD tx -20%.
Screening CCc1ccccc1NC(=O)CCc1c(C)nc2cc(-c3ccccc3)nn2c1C returned TDP1 cell CPT inconclusive, DT40 TDP1 no CPT 18µM*, HepG2 tox 1% and TGFb inhibitor inconclusive.
Screening COc1ccc(NC(=O)c2cccc(S(=O)(=O)N3CCCCCC3)c2)cc1 returned TDP1 cell CPT inconclusive, DT40 TDP1 no CPT 15µM*, HepG2 tox -7%, HT1080NT lethal inconclusive, TGFb inhibitor inconclusive and HT1080 IDH1KD tx inconclusive.
For CC(=O)N1CCN(S(=O)(=O)c2ccc(Cl)cc2F)CC1 the results were TDP1 cell CPT 33%, DT40 TDP1 no CPT -1%, HepG2 tox 46%, HT1080NT lethal 6%, TGFb inhibitor 7% and HT1080 IDH1KD tx 11%.
Screening COc1cc(NC(=O)c2sc3ncn(CC(=O)N4CCCCC4)c(=O)c3c2C)cc(OC)c1OC returned TDP1 cell CPT -26%, DT40 TDP1 no CPT -17%, HepG2 tox 7%, HT1080NT lethal -7%, TGFb inhibitor -3% and HT1080 IDH1KD tx -6%.
Cc1cc(OCCCSc2nc(-c3ccc(C(C)(C)C)cc3)nc3cc(=O)[nH]n23)ccc1Cl was read as TDP1 cell CPT inconclusive, DT40 TDP1 no CPT inconclusive, HepG2 tox -30% and TGFb inhibitor inconclusive.
Screening CCOC(=O)c1c(NC(=O)c2ccc(S(=O)(=O)N(C)C)cc2)sc2c1CCN(C)C2 returned TDP1 cell CPT 23µM*, DT40 TDP1 no CPT 16µM*, HepG2 tox -52% and TGFb inhibitor 30%.
For CC(=O)C1=C(c2ccccc2)NC(=O)NC1c1ccc(O)c(Cl)c1 (stereo not drawn) the results were TDP1 cell CPT 28%, DT40 TDP1 no CPT -4%, HepG2 tox -63%, HT1080NT lethal 1%, TGFb inhibitor 6% and HT1080 IDH1KD tx -4%.
`COc1cc(C(=O)N2CCCN(C)CC2)cc(OC)c1C` gave TDP1 cell CPT -3%, DT40 TDP1 no CPT 5%, HepG2 tox 0%, HT1080NT lethal 22%, TGFb inhibitor 7% and HT1080 IDH1KD tx 17%.
For Cc1cccc(Nc2c3c(nc4nncn24)CCC3)c1 the results were TDP1 cell CPT -24%, DT40 TDP1 no CPT -23% and HepG2 tox -7%.
Screening CC(=O)c1ccc(NC(=O)Cn2nc(C(F)(F)F)c3c2CCC3)cc1 returned TDP1 cell CPT -17%, DT40 TDP1 no CPT -24%, HepG2 tox -10% and TGFb inhibitor -1%.
For CCCN1CCN(CCCNC(=O)C(CC)n2nc(C)c3sc4ccccc4c3c2=O)CC1 (stereo not drawn) the results were TDP1 cell CPT -26%, DT40 TDP1 no CPT 2%, HepG2 tox -17%, HT1080NT lethal -25%, TGFb inhibitor -11% and HT1080 IDH1KD tx 0%.
`CCN(C(=O)COC(=O)/C=C/c1ccc(O)c(OC)c1)C1CCS(=O)(=O)C1` (stereo not drawn) gave TDP1 cell CPT 9%, DT40 TDP1 no CPT -15%, HepG2 tox 5%, HT1080NT lethal 1%, TGFb inhibitor 9% and HT1080 IDH1KD tx 3%.

Screening results from PubChem BioAssay.
